Source: PubChem BioAssay (Tox21)
Inconclusive results are not listed. The source holds several records for some structures; these can differ, active in one and inactive in another. Calls of active or inactive are those of the source. Calls come from the whole dose curve.

target: Acetylcholinesterase (Homo sapiens) (UniProt P22303); assay: Acetylcholinesterase (AChE) small molecule antagonists: colormetric cell-based qHTS assay (AID 1347395); details: SH-SY5Y cells AChE activity, colorimetric (Ellman); series mostly up to 115 µM; activity, negative = inhibition: at the top concentration; note: nearly all actives have a fitted effect of over 30% in size
Sequence (P22303 whole entry, looked up): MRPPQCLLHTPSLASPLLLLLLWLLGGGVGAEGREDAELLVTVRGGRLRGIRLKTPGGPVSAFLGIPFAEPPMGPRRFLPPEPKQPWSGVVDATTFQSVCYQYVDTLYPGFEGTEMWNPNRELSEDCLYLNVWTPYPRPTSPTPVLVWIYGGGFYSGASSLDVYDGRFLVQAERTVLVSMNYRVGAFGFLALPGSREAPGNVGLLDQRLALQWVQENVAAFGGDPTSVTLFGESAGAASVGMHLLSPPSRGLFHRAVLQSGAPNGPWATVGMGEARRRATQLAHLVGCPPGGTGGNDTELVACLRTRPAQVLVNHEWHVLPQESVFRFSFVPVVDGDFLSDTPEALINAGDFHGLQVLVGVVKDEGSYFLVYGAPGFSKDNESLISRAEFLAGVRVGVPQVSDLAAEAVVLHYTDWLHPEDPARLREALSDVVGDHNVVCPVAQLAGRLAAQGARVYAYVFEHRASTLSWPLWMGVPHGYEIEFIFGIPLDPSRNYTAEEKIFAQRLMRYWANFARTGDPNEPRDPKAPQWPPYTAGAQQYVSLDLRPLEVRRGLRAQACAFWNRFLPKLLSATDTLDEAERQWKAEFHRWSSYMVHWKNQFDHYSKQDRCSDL
Procedure, shortened: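 SH-SY5Y cells; cpd 30 min 37 C; + DTNB/acetylthiocholine, 90 min 37 C; colorimetric thiocholine read; qHTS.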
% is set by controls: 0 for no effect and ±100 for the full control effect; potency is the fitted concentration of half-maximal effect.

SMILES | activity, negative = inhibition | Potency
CC(=O)N/N=C/c1ccc([N+](=O)[O-])o1 | -0.0236% [at 52.9 µM] (inactive) | –
CN1CCC(OC(c2ccccc2)c2ccccc2)CC1 | -7.64% [at 52.9 µM] (inactive) | –
Nc1ccc([N+](=O)[O-])c(C(F)(F)F)c1 | -6.09% [at 52.9 µM] (inactive) | –
CC1CC(C)C(=O)C1=O (centres undefined) | 2.59% (inactive) | –
OCCN(CCO)c1cccc(Cl)c1 | -1.21% (inactive) | –
Nc1ccc(O)c([N+](=O)[O-])c1 | -1.42% (inactive) | –
O=C(O)c1cccc(C[C@@H]2COc3ccc(OCc4nc5cc(F)ccc5s4)cc3[C@@H]2O)c1 | -0.838% (inactive) | –
O=C(O)c1ccc(O)cc1 | 3.06% (inactive) | –
Cc1cn([C@H]2C[C@H](F)[C@@H](CO)O2)c(=O)[nH]c1=O | -3.76% [at 52.9 µM] (inactive) | –
O=C1c2ccccc2C(=O)N1CCl | -0.409% (inactive) | –
NC(=O)N1c2ccccc2C=Cc2ccccc21 | – | 35.4 µM (active) and inactive
CCC(C)(C)C | 0.939% (inactive) | –
Fc1ccccc1-c1ccccc1 | 0.883% (inactive) | –
CCOB(OCC)OCC | -3.73% (inactive) | –
C=COCC1CCC(CO)CC1 (centres undefined) | 3.32% (inactive) | –
CN(C)c1ccc(Cc2ccc(N(C)C)cc2)cc1 | – | inactive
Cc1oc(C)c(C(=O)Nc2ccccc2)c1C | 3.54% (inactive) | –
CC(C(=O)O)c1cccc(Oc2ccccc2)c1 (centres undefined) | -3.2% [at 52.9 µM] (inactive) | –
O=C1CCCCCN1SSN1CCCCCC1=O | 0.631% (inactive) | –
